# Source: PubChem BioAssay AID624300 (Southern Research Specialized Biocontainment Screening …, 2012)
# The campaign covered roughly 2,400 compounds. About 360 (15%) were called active.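 How the source made its calls: active means viability falls under 70% at one or more tested concentrations, taken as toxicity; inactive means viability stays over 70% at every dose.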 Not all results are given here. Measured potencies and affinities stand elsewhere.
# Experiment: HeLa cell cytotoxicity, dose response, cytotoxicity control for MgcRacGAP inhibitor project (AID 624300);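 further: 100% = median of untreated control wells on the same plate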
# Conditions: CellTiter-Glo luminescence, 24 h; series mostly up to 100 µM; viability: at the top concentration
row,Compound,viability
1,CC1(C)O[C@@H]2[C@H](O1)[C@@H](COS(=O)(=O)O)O[C@H]2n1c(=S)[nH]c2c(=O)[nH]c(N)nc21,97.4% (inactive)
2,Cc1c(N(C)C)nc2ccccc2c1N,105% (inactive)
3,O=C(O)CC1SC(=Nc2ccc(O)cc2)NC1=O (stereo unspecified),99% (inactive)
4,COc1cc(/C=N/NC2=NCCCCC2)ccc1O,106% (inactive)
5,S=c1[nH]nc(Nc2ccccc2Cl)s1,93.5% (inactive)
6,O=C1NC(=S)S/C1=C\C=C\c1ccc([N+](=O)[O-])o1,80.3% (inactive)
7,O=C1NC(=NCc2ccccc2)S/C1=C/c1ccc(O)cc1,100% (inactive)
8,Cc1cc(/C=C2\SC(=S)NC2=O)c(C)[nH]1,89.5% (inactive)
9,COc1cc(/C=C2\SC(=Nc3ccc(Cl)c(C(=O)O)c3)NC2=O)c(Br)c(Br)c1O,104% (inactive)
10,CCOC(=O)C1CCN(Cc2cccc(Oc3ccccc3)c2)CC1,94.7% (inactive)
11,COc1cc(/C=N/NC(=O)c2cn(-c3cccc(C)n3)cn2)ccc1O,102% (inactive)
12,COc1cc([C@H]2OC[C@H]3[C@@H]2CO[C@H]3c2ccc(O)c(OC)c2)ccc1O,91.9% (inactive)
13,O=C(CN1CCN(c2ccc(O)cc2)CC1)N(C1CC1)C1CCS(=O)(=O)C1 (stereo unspecified),104% (inactive)
14,N#C/C(=C/c1ccc(O)c(O)c1)C(=O)NCc1ccc(Cl)cc1,80.4% (inactive)
15,COc1ccc(CNCC(=O)Nc2cc(OC)cc(OC)c2)cc1,98% (inactive)
16,C=CCc1ccc(OCCOCCNCCCC)c(OC)c1,97.1% (inactive)
17,COc1ccc(NC2CCCN(C(=O)c3ccc4[nH]c(C)c(C)c4c3)C2)cc1 (stereo unspecified),99% (inactive)
18,Cc1ccc(NC(=O)CCC(=O)N/N=C/c2ccc(O)cc2O)cc1,108% (inactive)
19,Cc1ccc(O)c(N=Cc2sc3ccccc3c2Cl)c1,91.1% (inactive)
20,Cc1ccc(O)c(N=Cc2cc(Cc3ccccc3)cc([N+](=O)[O-])c2O)c1,96.8% (inactive)
21,C=CCc1cccc(C=Nc2cc(Br)ccc2O)c1O,86.5% (inactive)
22,Cc1cccc(C=Nc2ccc3c4c(cccc24)CC3)c1O,106% (inactive)
23,O=C(CN1CCN(c2ccccn2)CC1)Nc1ccc(F)cc1,89.7% (inactive)
24,CCOc1cc(C=NNC(=O)c2cccc(S(=O)(=O)N3CCCC3)c2)ccc1O,91.9% (inactive)

row,Compound,viability
1,COCCCNC(=O)/C(C#N)=C/c1c(N2CCN(c3ccc(OC)cc3)CC2)nc2c(C)cccn2c1=O,89.9% (inactive)
2,O=C(c1ccco1)N1CCN(Cc2cccc([N+](=O)[O-])c2)CC1,106% (inactive)
3,COc1cc(/C=N/N(C)c2ccccc2)ccc1O,83% (inactive)
4,COc1cc(OC)c(OC)cc1/C=N/N(C)c1ccccc1,109% (inactive)
5,COc1ccc(Cn2c(O)c(/C=N/NC(=O)c3cccnc3)c3ccccc3c2=O)cc1,111% (inactive)
6,CCOC(=O)c1[nH]c2ccccc2c1NC(=S)Nc1ccccc1C,106% (inactive)
7,CCN(CC)S(=O)(=O)c1ccc(C)c(NC(=O)CN2CCN(C)CC2)c1,100% (inactive)
8,Oc1ccc(/C=N/Nc2cc(N3CCOCC3)nc(N3CCOCC3)n2)cc1,92.5% (inactive)
9,Oc1ccc(/C=N/Nc2cccc(Cl)n2)c(O)c1,91.5% (inactive)
10,Cc1nc(Cl)cc(N/N=C/c2ccc(O)cc2O)n1,100% (inactive)
11,Oc1ccc(/C=N/Nc2nc(N3CCCC3)nc(N3CCCC3)n2)cc1O,102% (inactive)
12,CCOc1cc(/C=N/n2cnnc2)ccc1O,99.9% (inactive)
13,CC1CCC/C(=C\Nc2ccc(O)cc2)C1=O (stereo unspecified),106% (inactive)
14,CCOCCCNC(=O)CN1CCN(c2ccc(F)cc2)CC1,96.4% (inactive)
15,CC(C)=C(NC(=O)c1ccccc1)C(=O)N/N=C/c1ccc(O)cc1,104% (inactive)
16,O=C(NN=Cc1ccc(O)cc1)c1ccccc1NS(=O)(=O)c1cccs1,93.7% (inactive)
17,C=CCc1cc(Cl)ccc1OCCNCCN1CCOCC1,101% (inactive)
18,CCCS(=O)(=O)N1CCN(C2Cc3ccccc3C2)CC1,106% (inactive)
19,C=CCOC(=O)c1cc(-c2ccc(/C=C3\C(=O)NC(=O)C(C#N)=C3C)o2)ccc1Cl,85.3% (inactive)
20,CCN1CCN(CC(=O)Nc2cc(C(F)(F)F)ccc2OCCOC)CC1,99.1% (inactive)
21,COCCNC(=O)Cn1cc(/C=N/NC(=O)c2ccc(Oc3ccc(O)cc3)cc2)c2ccccc21,104% (inactive)
22,CCOc1cc(/C=N/n2c(C)nnc2C)ccc1O,101% (inactive)
23,CCOc1cc(-c2nc3ccccc3s2)ccc1O,87.2% (inactive)
24,NCC[C@H](O)C(=O)N[C@@H]1C[C@H](N)[C@@H](O[C@H]2O[C@H](CN)[C@@H](O)[C@H](O)[C@H]2O)[C@H](O)[C@H]1O[C@H]1O[C@H](CO)[C@@H](O)[C@H](N)[C@H]1O,104% (inactive)

row,Compound,viability
1,CSCc1ccc(C(=O)N2CCCC(Nc3ccc4c(c3)OCCO4)C2)o1 (stereo unspecified),100% (inactive)
2,Cc1ccccc1N1C(S)=C(C#N)C(=O)NC12CCCCC2,103% (inactive)
3,C/C(=N\Nc1cccc2cccnc12)c1ccc[nH]1,96.6% (inactive)
4,COc1ccc(CN2CCN(Cc3ccco3)CC2)cc1OC,93.6% (inactive)
5,O=C1C(=Cc2ccco2)CCC1=Cc1ccco1,99.7% (inactive)
6,CCN(CC)c1ccc(NC(=O)CCN2C(=O)c3ccccc3S2(=O)=O)c(C)c1,105% (inactive)
7,Nc1cc(C(F)(F)F)ccc1N1CCOCC1,96.6% (inactive)
8,CCc1ccccc1NC(=S)NCC1CCN(c2ccc(OC)cc2)C1 (stereo unspecified),95% (inactive)
9,Nc1ccc2c(c1)[nH]c(=O)c1cc(N)ccc12,93.6% (inactive)
10,Nc1ccc2nc(Cc3ccccc3)[nH]c2c1,115% (inactive)
11,O=C(c1ccc(Cl)c(S(=O)(=O)N2CCCCCC2)c1)N1CCN(c2ccc(O)cc2)CC1,87% (inactive)
12,CCN(CC)S(=O)(=O)c1ccc(N/N=C/c2ccc(O)cc2)nc1,95.9% (inactive)
13,CSc1nc(C)c2c(n1)N(c1ccc(O)cc1)CC2,103% (inactive)
14,CCN1CCN(c2ccc(N=Cc3ccccc3O)cc2)CC1,101% (inactive)
15,CC(=O)c1c(C)c(C)c2n1CCn1c(C)ccc1-2,96.3% (inactive)
16,CCN=C1S/C(=C\c2ccc(O)c(OCC)c2)C(=O)N1CC,101% (inactive)
17,CN1C(=O)/C(=C/c2ccc(C(=O)Nc3ccc(O)cc3C(=O)O)cc2)SC1=S,103% (inactive)
18,Cc1ccc(NCCCCO)cc1C,95.5% (inactive)
19,O=c1cc(-c2ccc(O)c(O)c2)oc2cc(O)c([C@@H]3O[C@H](CO)[C@@H](O)[C@H](O)[C@H]3O)c(O)c12,84.2% (inactive)
20,C/C(=N\NC(=O)c1cccc(N/N=C(\C)c2cc(O)ccc2O)c1)c1cc(O)ccc1O,86% (inactive)
21,Cn1c(=O)[nH]c(NCCc2ccc(O)cc2)c([N+](=O)[O-])c1=O,106% (inactive)
22,CC(=O)C1=C(O)C(=O)N(c2ccc(O)cc2)C1c1ccccc1[N+](=O)[O-] (stereo unspecified),93% (inactive)
23,COc1cc(/C=N/NC(=O)c2cc[n+]([O-])cc2)ccc1O,102% (inactive)
24,O=C1C=CC(=O)N1c1ccccc1N1C(=O)C=CC1=O,114% (inactive)

row,Compound,viability
1,CCS(=O)(=O)c1ccc2oc(=O)c(/C=C(\O)c3ccc(Cl)cc3)nc2c1,99.4% (inactive)
2,CN(C)CCCC1Sc2ccccc2Sc2ccccc21 (stereo unspecified),113% (inactive)
3,Nc1cc([N+](=O)[O-])ccc1Nc1ccc(O)cc1,91.9% (inactive)
4,Cc1ccc(-n2c(=S)[nH]c3sc4c(c3c2=O)CCC4)cc1,80.5% (inactive)
5,COc1cc(/C(C)=N\NC(=O)CSc2nc3ccccc3n2C)ccc1O,102% (inactive)
6,CCN1CCN(CC(=O)Nc2nc3ccc(OC)cc3s2)CC1,88.7% (inactive)
7,CCC(=O)N1CCc2cc(S(=O)(=O)CCC(=O)NCc3ccc(C)cc3)ccc21,97.8% (inactive)
8,CCOc1ccc(CN2CCN(Cc3c[nH]c4ccccc34)CC2)cc1,93.4% (inactive)
9,O=C(CCc1c[nH]c2ccccc12)NCCc1ccc(O)cc1,101% (inactive)
10,Nc1nc2cc(S(=O)(=O)NC3=NCCCCC3)ccc2s1,99.8% (inactive)
11,Nc1nc(N)c2[nH]c(=S)[nH]c2n1,90.9% (inactive)
12,CN(CC(=O)NCc1ccncc1)S(=O)(=O)c1ccc(Cl)cc1,96.8% (inactive)
13,COC(=O)c1[nH]c2ccc(C)cc2c1NC(=O)Oc1ccccc1,92.6% (inactive)
14,COc1cccc(OC)c1OCCNC(C)(C)C,100% (inactive)
15,CC(C)[C@H](N[C@@H](C)c1ccccc1)c1c(O)ccc2ccccc12,97.3% (inactive)
16,Nc1ccc(OCCc2ccccc2)cc1,108% (inactive)
17,O=[N+]([O-])c1ccccc1OCCNCc1ccccc1,96.5% (inactive)
18,CCn1c(-c2ccccc2)csc1=Nc1ccc(O)cc1,98.7% (inactive)
19,O=c1[nH][nH]cc1C=Nc1cc(Cl)ccc1O,95.4% (inactive)
20,CN(C)/C=C1\NC(=S)N(c2ccccc2)C1=O,99.2% (inactive)
21,CCc1ccc(NC(=O)CNCc2ccc(OC)c(OC)c2)cc1,105% (inactive)
22,CCOc1ccccc1/C=c1\sc2ncnn2c1=O,91.7% (inactive)
23,Cn1c(=O)[nH]c(N)c(Br)c1=O,105% (inactive)
24,O=C(COc1ccccc1)NCC(=O)N/N=C/c1ccc(O)cc1O,103% (inactive)

row,Compound,viability
1,O=Nc1ccc(NOC(=O)c2ccccc2)cc1,99.9% (inactive)
2,Nc1ccc2c(c1)Nc1ccccc1CC2,97.6% (inactive)
3,CCN1CCN(CCOc2ccccc2OCc2ccccc2)CC1,97.9% (inactive)
4,COc1cc(/C=N/Nc2nc(N3CCCC3)nc(N3CCCC3)n2)ccc1O,89.4% (inactive)
5,COc1cc(/C=N/Nc2nc(C)cc(C)n2)ccc1O,104% (inactive)
6,Oc1ccc(/C=N/Nc2ncnc3nc[nH]c23)cc1,99.2% (inactive)
7,Oc1ccc(/C=N/Nc2ncc(Cl)cc2Cl)cc1,107% (inactive)
8,COc1cc(/C=N/NC(=O)C(C)n2nnc3ccccc32)ccc1O (stereo unspecified),107% (inactive)
9,COc1cc(/C=N/Nc2ccc(C(=O)O)cc2)ccc1O,92.5% (inactive)
10,O=C(O)C1CCCCC1C(=O)Nc1ccc(S(=O)(=O)N2CCOCC2)cc1 (stereo unspecified),107% (inactive)
11,Cc1ccn2c(=S)[nH]nc2c1,106% (inactive)
12,Oc1cc(Br)ccc1C=Nc1ccc(N2CCCCC2)cc1,95.8% (inactive)
13,COc1ccccc1CNCC(=O)Nc1ccc(N(C)C)cc1,100% (inactive)
14,O=C(N/N=C/c1ccc(O)cc1)Nc1cccc2nsnc12,84.8% (inactive)
15,Cc1csc(=O)n1CC(=O)OC(C)C(=O)Nc1ccc(N(C)C)cc1 (stereo unspecified),106% (inactive)
16,CCN(Cc1ccccc1)c1ccc(/C=N/N2CCOCC2)cc1,101% (inactive)
17,C=CCn1c(SCC(=O)Nc2ccc(O)cc2)nc2sc(CC)cc2c1=O,92.4% (inactive)
18,Brc1ccccc1OCCCCCN1CCOCC1,95% (inactive)
19,C=CCNC(=O)CN1CCN(C(c2ccccc2)c2ccccc2)CC1,96.1% (inactive)
20,COc1ccc(NC2CCCN(C(=O)c3ccc(C(C)=O)s3)C2)cc1 (stereo unspecified),108% (inactive)
